Source: PubChem BioAssay (NCI)
Compounds without any hit were thinned out: in the full panel of roughly 79,000, 15% have a hit. No stated cut-off is given here; in the data, active means growth inhibition above about 70%; inactive means the rest.

Legend:
[1] = NCI Yeast Anticancer Drug Screen. Data for the rad52 strain (AID 147);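 further: 0% = growth of vehicle-treated control cultures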; settings: S. cerevisiae rad52 mutant growth inhibition, active compounds read high
Procedure, shortened: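 Here a repair-compromised yeast strain receives each compound; its growth is then quantified and normalised to vehicle-only controls.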

[2] = NCI Yeast Anticancer Drug Screen. Data for the wt1 strain (AID 149);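 further: 0% = growth of vehicle-treated wt1 cultures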; settings: S. cerevisiae wt1 strain (SPY 50644) growth inhibition, active compounds read high
Procedure, shortened: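 Measured: growth of wt1 yeast under compound versus vehicle treatment, reported as inhibition.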

[3] = NCI Yeast Anticancer Drug Screen. Data for the rad50EPP+ strain (AID 151);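 further: 0% = growth of vehicle-treated control cultures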; settings: S. cerevisiae rad50 mutant strain, active compounds read high
Procedure, shortened: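 Read-out is yeast growth inhibition relative to vehicle; cells used were the rad50EPP+ strain.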

[4] = NCI Yeast Anticancer Drug Screen. Data for the mgt1 strain (AID 153); settings: S. cerevisiae mgt1 mutant growth inhibition, active compounds read high
Procedure, shortened: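 Measured: inhibition of mgt1 yeast growth by compound, normalized to vehicle-treated cultures.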

[5] = NCI Yeast Anticancer Drug Screen. Data for the rad50 strain (AID 155);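 further: 0% = growth of vehicle-only cultures of the same strain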; settings: S. cerevisiae rad50 strain growth inhibition, active compounds read high
Procedure, shortened: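 Growth of the mutant yeast was measured after compound exposure and referenced to vehicle-treated cultures.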

[6] = NCI Yeast Anticancer Drug Screen. Data for the mec2-1 strain (AID 157); settings: S. cerevisiae mec2-1 strain, active compounds read high
Procedure, shortened: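 Using mec2-1 yeast: add compound, measure growth, express inhibition versus vehicle-treated cultures.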

[7] = NCI Yeast Anticancer Drug Screen. Data for the rad14 strain (AID 159);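 further: 0% = growth of vehicle-treated control cultures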; settings: S. cerevisiae rad14 strain growth inhibition, active compounds read high
Procedure, shortened: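 Here, inhibition of yeast growth was measured after compound exposure, using a strain with a genetic defect in DNA damage repair and vehicle-treated cultures as the reference.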

[8] = NCI Yeast Anticancer Drug Screen. Data for the sgs1 mgt1 strain (AID 161);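 further: 0% = growth of cultures given vehicle only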; settings: S. cerevisiae sgs1 mgt1 strain, active compounds read high
Procedure, shortened: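 Compounds are added to genetically altered yeast, and growth is compared with cultures given vehicle alone to give percent inhibition.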

[9] = NCI Yeast Anticancer Drug Screen. Data for the CLN2oe strain (AID 163);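 further: 0% = growth of vehicle-only control cultures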; settings: S. cerevisiae CLN2oe strain, active compounds read high
Procedure, shortened: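 Whole-cell yeast growth assay. A strain engineered for altered cell-cycle control received compound, and inhibition relative to vehicle-treated cultures was recorded.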

[10] = NCI Yeast Anticancer Drug Screen. Data for the cln2 rad14 strain (AID 165);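 further: 0% = growth equal to vehicle treated cultures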; settings: S. cerevisiae cln2 rad14 strain, active compounds read high
Procedure, shortened: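 Yeast strain cln2 rad14, bearing defects in cell cycle control and DNA repair, serves as the test system; values reflect growth inhibition compared with vehicle.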

[11] = NCI Yeast Anticancer Drug Screen. Data for the bub3 strain (AID 167); settings: S. cerevisiae bub3 mutant strain, active compounds read high
Procedure, shortened: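 Whole-cell yeast assay. The mutant strain was incubated with compounds, and growth inhibition was determined by comparison with vehicle-treated cells.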

[12] = NCI Yeast Anticancer Drug Screen. Data for the wt2 strain (AID 169);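 further: 0% = growth of vehicle-treated yeast cultures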; settings: S. cerevisiae wt2 strain growth inhibition, active compounds read high
Procedure, shortened: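 Treated yeast vs. vehicle-treated yeast: growth inhibition determined.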

[13] = NCI Yeast Anticancer Drug Screen. Data for the mlh1 strain (AID 171);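 further: 0% = growth of vehicle-treated control cultures of the same strain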; settings: S. cerevisiae mlh1 strain growth inhibition, active compounds read high
Procedure, shortened: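 A yeast strain with a defined genetic lesion serves as the test organism. Cultures receive compound or vehicle, and growth is measured.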

[14] = NCI Yeast Anticancer Drug Screen. Data for the sgs1 strain (AID 173);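 further: 0% = growth of vehicle-only control cultures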; settings: S. cerevisiae sgs1 mutant, active compounds read high
Procedure, shortened: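 A genetically defined yeast mutant is incubated with the test compound, and its growth is compared to that of the same strain given vehicle.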

[15] = NCI Yeast Anticancer Drug Screen. Data for the mlh1 rad18 strain (AID 175); settings: S. cerevisiae mlh1 rad18 strain growth inhibition, active compounds read high
Procedure, shortened: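 Steps: expose repair-defective yeast to compound; measure growth; express inhibition against vehicle-treated controls.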

[16] = NCI Yeast Anticancer Drug Screen. Data for the rad18 strain (AID 177); settings: S. cerevisiae rad18 mutant growth inhibition, active compounds read high
Procedure, shortened: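 Measured value is growth inhibition of a yeast strain bearing a DNA repair alteration, referenced to vehicle-treated cells.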

[17] = at 5.0 µM (retest, dose inferred, filed as 0.5)
[18] = at 50.0 µM (retest, dose inferred, filed as 5.0)

Measured: growth inhibition

N#CC(=Nc1ccccc1F)Nc1ccccc1F
inactive: [1]; at 1.2 µM -3% | [1]; at 3.7 µM -3% | [1]; at 11.0 µM -2% | [1]; at 33.0 µM 8% | [1]; at 100.0 µM 9% | [2]; at 1.2 µM -5% | [2]; at 3.7 µM -3% | [2]; at 11.0 µM -11% | [2]; at 33.0 µM -10% | [2]; at 100.0 µM -7% | [3]; at 1.2 µM 6% | [3]; at 3.7 µM 11% | [3]; at 11.0 µM 21% | [3]; at 33.0 µM 29% | [3]; at 100.0 µM 20% | [4]; at 1.2 µM -5% | [4]; at 3.7 µM -4% | [4]; at 11.0 µM -4% | [4]; at 33.0 µM 2% | [4]; at 100.0 µM -2% | [5]; at 1.2 µM 0% | [5]; at 3.7 µM 2% | [5]; [17] -6% | [5]; at 11.0 µM -1% | [5]; at 33.0 µM 5% | [5]; [18] -1% | [5]; at 50.0 µM -2.35% | [5]; at 100.0 µM 5% | [6]; at 1.2 µM -4% | [6]; at 3.7 µM -1% | [6]; [17] -4% | [6]; at 11.0 µM -4% | [6]; at 33.0 µM 8% | [6]; [18] 8% | [6]; at 50.0 µM -2.55% | [6]; at 100.0 µM 10% | [7]; at 1.2 µM -5% | [7]; at 3.7 µM -4% | [7]; at 11.0 µM -4% | [7]; at 33.0 µM 10% | [7]; at 100.0 µM 12% | [8]; [17] -3% | [8]; [18] 15% | [8]; at 50.0 µM 12.1% | [9]; at 1.2 µM 1% | [9]; at 3.7 µM 0% | [9]; at 11.0 µM 5% | [9]; at 33.0 µM 11% | [9]; at 100.0 µM 26% | [10]; [17] -1% | [10]; [18] -3% | [10]; at 50.0 µM -0.6% | [11]; at 1.2 µM -3% | [11]; at 3.7 µM -3% | [11]; [17] -2% | [11]; at 11.0 µM -1% | [11]; at 33.0 µM 5% | [11]; [18] 3% | [11]; at 50.0 µM 8.55% | [11]; at 100.0 µM -2% | [12]; at 1.2 µM -2% | [12]; at 3.7 µM -3% | [12]; at 11.0 µM -5% | [12]; at 33.0 µM 2% | [12]; at 100.0 µM 3% | [13]; at 1.2 µM -1% | [13]; at 3.7 µM -5% | [13]; at 11.0 µM -6% | [13]; at 33.0 µM -2% | [13]; at 100.0 µM 5% | [14]; at 1.2 µM -3% | [14]; at 3.7 µM -7% | [14]; at 11.0 µM -6% | [14]; at 33.0 µM 12% | [14]; at 100.0 µM 24% | [15]; [17] -7% | [15]; [18] 0% | [15]; at 50.0 µM 66.8% | [16]; at 1.2 µM -6% | [16]; at 3.7 µM -7% | [16]; at 11.0 µM -10% | [16]; at 33.0 µM -2% | [16]; at 100.0 µM 9%
